Measured values: PubChem BioAssay AID720597 (Broad Institute, 2013)
Entries with a potency or affinity are not part of this list. Active and inactive are the calls of the source.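 The calls were made as follows: active = fitted half-maximal dose no more than twice the top valid tested dose, for compounds that lower signal; inconclusive = fit invalid, or curve flat with activity between -70 and -30; inactive = potency past limit, curve flat within ±30, or signal increasing.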

Target: NAD-dependent protein deacylase sirtuin-5, mitochondrial (Homo sapiens) (UniProt Q9NXA8)
Assay: SIRT5 deacylase inhibitors, dose response, biochemical, fluorescence imaging, cherry-pick, set 6 (AID 720597);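 also: lower AMC signal can also come from blocking the trypsin step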
Settings: Purified SirT5, succinyl-peptide-AMC/trypsin fluorescence; series mostly up to 15 µM

NAD-dependent protein deacylase sirtuin-5, mitochondrial (Homo sapiens), sequence (Q9NXA8 whole entry, looked up): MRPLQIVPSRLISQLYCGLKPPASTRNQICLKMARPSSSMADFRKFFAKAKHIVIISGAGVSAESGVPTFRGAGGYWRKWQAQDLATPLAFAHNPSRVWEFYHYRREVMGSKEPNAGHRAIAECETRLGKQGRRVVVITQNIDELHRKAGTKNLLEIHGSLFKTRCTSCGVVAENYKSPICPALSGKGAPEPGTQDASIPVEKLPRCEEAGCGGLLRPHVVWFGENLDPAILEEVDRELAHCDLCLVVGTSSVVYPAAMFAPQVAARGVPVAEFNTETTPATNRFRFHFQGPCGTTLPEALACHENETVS

outcome, inactive:
Cc1ccc(S(=O)(=O)N(C)C[C@@H]2OCCCC[C@@H](C)Oc3ccc(NS(=O)(=O)c4ccc(F)cc4)cc3C(=O)N([C@@H](C)CO)C[C@H]2C)cc1
C[C@H](CO)N1C[C@H](C)[C@@H](CN(C)Cc2ccc(Oc3ccccc3)cc2)Oc2ccc(NC(=O)Cc3ccccc3)cc2C1=O
O=S(=O)(N[C@H]1CC[C@H](CCn2cc(-c3cccc(F)c3)nn2)O[C@H]1CO)c1ccc(F)cc1
C[C@@H]1CN([C@H](C)CO)S(=O)(=O)c2ccc(C#Cc3cccc(F)c3)cc2O[C@@H]1CN(C)CC1CC1
C[C@@H]1CN([C@H](C)CO)C(=O)c2cc(NS(=O)(=O)c3ccc(F)cc3)ccc2O[C@@H](C)CCCCO[C@@H]1CN(C)CC1CCCCC1
C[C@@H]1CN([C@@H](C)CO)C(=O)Cc2cc(NS(=O)(=O)c3ccc(Cl)cc3)ccc2O[C@@H]1CN(C)CC1CCCCC1
CC(C)c1cn(CC[C@H]2CC[C@H](NS(=O)(=O)c3ccc(F)cc3)[C@@H](CO)O2)nn1
Cc1ccc(S(=O)(=O)N(C)C[C@H]2OCCCC[C@H](C)Oc3ccc(NS(=O)(=O)c4ccc(Cl)cc4)cc3C(=O)N([C@@H](C)CO)C[C@H]2C)cc1
CN(C)C(=O)[C@@H]1[C@@H](CO)[C@@H]2Cn3c(ccc(-c4ccccc4)c3=O)[C@@H]2N1Cc1ccccc1
COc1ccc(NC(=O)N(C)C[C@@H]2Oc3ccc(NS(=O)(=O)c4ccc(F)cc4)cc3C(=O)N([C@H](C)CO)C[C@H]2C)cc1
